# Screens from PubChem.
# T cruzi growth-1 – T. cruzi proliferation inhibition; T. cruzi beta-gal in NIH3T3, GalScreen luminescence, 90 h; inhibition, % at 8.34 µM; 5.9% of 77,000 active; AID 624255;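 active = mean inhibition above about 93%, with at least 55% of replicates each passing it, limit read from the data, passing the limit was not always enough; inconclusive = only one of those two conditions holds; inactive = neither condition holds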
# Pf Dd2 growth – P. falciparum Dd2 growth inhibition | SYBR Green, 72 h; active compounds read low | activity change, % at 10 µM | 2.3% of 94,000 active | AID 1159554; in the data active = activity change below about -80%; inconclusive = no clear call, values can overlap the other calls
# C diff HTS – inhibitors of Clostridium difficile growth; Clostridium difficile clinical isolate growth, OD600, 24 h; active compounds read low; growth activity, negative = inhibition, % at 16 µg/mL (by protocol); 0.25% of 86,000 active; AID 1259249;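 active = mean growth activity at or below -80% and every replicate also at or below -80%; inconclusive = mean at or below -80% but some replicate above -80%; inactive = mean growth activity above -80%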;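 note: 0% = DMSO wells and -100% = levofloxacin 16 µg/mL wells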
# T cruzi growth-2 – blocks T. cruzi growth in NIH3T3 host cells. inhibition, % at 8.35 µM. T. cruzi beta-gal in NIH3T3, GalScreen luminescence, 90 h. shares compounds with T cruzi growth-1. AID 651739. 72% of 5,600 active;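 active = mean replicate inhibition above about 95% and at least 55% of replicates individually reaching it, limit read from the data; inconclusive = only one of the two criteria is met; inactive = neither criterion is met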
# T cruzi growth-3 – Trypanosoma cruzi proliferation inhibition. shares compounds with T cruzi growth-1. T. cruzi beta-gal in NIH3T3, GalScreen luminescence, 90 h. inhibition, % at 2.09 µM. 21% of 5,600 active. AID 651740;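 active = mean inhibition above about 95%, with at least 55% of replicates also reaching it, limit read from the data; inconclusive = meets just one of the two conditions; inactive = meets neither condition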;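 note: plate controls were neutral control median for no effect and positive control median for full effect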
# 3T3 cytotox – kills mouse NIH/3T3 fibroblasts; NIH/3T3 viability, CellTiter-Glo ATP luminescence, 90 h; shares compounds with T cruzi growth-1; 14% of 5,600 active; AID 651742; cytotoxicity (signal decrease), % at 8.35 µM;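 active = mean signal decrease across replicates above about 35% based on untreated-well scatter, with enough replicates individually passing, limit read from the data; inconclusive = no rule stated though some were filed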;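 note: 0% = median of neutral control wells and 100% = median of positive control wells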
# NIH3T3 tox 2 – NIH/3T3 (mouse) viability loss; shares compounds with T cruzi growth-1; NIH/3T3 viability, CellTiter-Glo ATP luminescence, 90 h; inhibition, % at 24.9 µM; 56% of 5,600 active; AID 651744;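 active = mean loss of cell viability signal at or above a set limit, and enough replicates individually reaching it; inconclusive = meets only the mean limit or only the replicate share; inactive = meets neither condition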;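 note: 0% = median of neutral control wells and 100% = median of positive control wells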
# The depositor's hits bear a star; ? = inconclusive; / = no result shown; ! = not active in a repeat. Most compounds without a hit are left out; they make up all but 6.8% or so of the library.
SMILES,T cruzi growth-1,Pf Dd2 growth,C diff HTS,T cruzi growth-2,T cruzi growth-3,3T3 cytotox,NIH3T3 tox 2
COc1cccc(NC(=O)N2C[C@H](O)COC[C@@H]3O[C@@H](CC(=O)NC4CCCC4)CC[C@H]32)c1,12,4,/,/,/,/,/
Cc1ccc(S(=O)(=O)Nc2ccc3c(c2)C(=O)N([C@@H](C)CO)C[C@@H](C)[C@@H](CN(C)S(=O)(=O)c2c(C)noc2C)OCCCC[C@@H](C)O3)cc1,98*,-26,5,107*,58,17,-9
CNC[C@H]1Oc2ccc(NC(=O)Nc3ccc(C(F)(F)F)cc3)cc2C(=O)N([C@H](C)CO)C[C@H]1C,8,11,-1,/,/,/,/
COc1ccc(S(=O)(=O)N(C)C[C@H]2OCCCC[C@@H](C)Oc3ccc(NC(=O)c4ccccc4)cc3C(=O)N([C@@H](C)CO)C[C@H]2C)cc1,76,-64,11,/,/,/,/
OC[C@@H]1Nc2ccc(C#Cc3ccccc3)cc2[C@@H]2[C@H]1CCN2Cc1nccs1,/,-77,40,/,/,/,/
C[C@H](CO)N1C[C@H](C)[C@H](CN(C)Cc2ccccn2)Oc2cc(Br)ccc2S1(=O)=O,-9,-1,-1,/,/,/,/
CCc1csc(N2[C@@H](C#N)[C@H](c3ccc(C#Cc4ccc(F)cc4)cc3)[C@@H]2CO)n1,106*,-52,3,97*,110*,-29,21
Cc1ccc(-c2ccc3c(c2)O[C@H](CN(C)Cc2ccccn2)[C@@H](C)CN([C@H](C)CO)S3(=O)=O)cc1,91,-40,-6,/,/,/,/
CCC(=O)Nc1ccc2c(c1)C(=O)N(C)C[C@@H](OC)[C@H](C)CN(CCc1ccccc1)[C@H](C)CO2,27,-41,/,/,/,/,/
O=C1CN(S(=O)(=O)c2ccccc2)C[C@H]2[C@@H](c3ccc(C4=CCCC4)cc3)[C@@H](CO)N12,/,-29,3,/,/,/,/
COc1cccc(CN(C)C[C@@H]2OCc3cnnn3CCCC(=O)N([C@H](C)CO)C[C@@H]2C)c1,12,-5,0,/,/,/,/
CC(C)NC(=O)N(C)C[C@H]1OCCCC[C@@H](C)Oc2ccc(NC(=O)C3CCCCC3)cc2C(=O)N([C@H](C)CO)C[C@@H]1C,99*!,-5,-3,-43,-41,1,10
O=C(NCC[C@H]1CC[C@@H](NC(=O)c2ccccc2F)[C@@H](CO)O1)c1ccc2c(c1)OCO2,-55,-6,/,/,/,/,/
CNC(=O)C[C@H]1CC[C@@H]2[C@H](COc3ccc(NC(=O)NC4CCCC4)cc3C(=O)N2C)O1,48,10,-1,/,/,/,/
C[C@H]1CN([C@@H](C)CO)C(=O)c2cccc(NC(=O)NC3CCCCC3)c2O[C@H]1CN(C)Cc1ccc(-c2ccccc2)cc1,74,9,3,/,/,/,/
CCCC#Cc1ccc2c(c1)O[C@H](CN(C)C(=O)C1CCC1)[C@H](C)CN([C@@H](C)CO)S2(=O)=O,98*,-10,2,107*,80,27,45*
Cc1ccc(S(=O)(=O)N(C)C[C@@H]2Oc3ccc(NC(=O)Nc4ccc(F)cc4)cc3C(=O)N([C@@H](C)CO)C[C@@H]2C)cc1,45,-21,1,/,/,/,/
CC(C)NC(=O)N(C)C[C@H]1Oc2cc(-c3ccncc3)ccc2S(=O)(=O)N([C@H](C)CO)C[C@H]1C,109*,0,0,68,28,4,32*
O=C(NCC[C@H]1CC[C@@H](NC(=O)C2CC2)[C@H](CO)O1)Nc1ccc(C(F)(F)F)cc1,8,-25,20,/,/,/,/
O=C(Nc1ccc(F)cc1)N1C[C@H]2[C@@H](c3ccccc31)[C@H](CO)N2C(=O)Cc1cccnc1,-22,8,-1,/,/,/,/
CC(C)NC(=O)N(C)C[C@H]1Oc2ccc(NC(=O)CCC(F)(F)F)cc2C(=O)N([C@H](C)CO)C[C@H]1C,/,11,3,/,/,/,/
C[C@H](CO)N1C[C@H](C)[C@@H](CN(C)S(=O)(=O)c2cccs2)OCCCC[C@H](C)Oc2ccc(NC(=O)Nc3ccc(C(F)(F)F)cc3)cc2C1=O,97*,-46,-11,102*,117*,33,26*
CCCNC(=O)N1CC2(CN(Cc3cccc(OC)c3)C2)c2c(n(C)c3cc(OC)ccc23)[C@H]1CO,/,-41,1,/,/,/,/
C[C@@H]1CCCCO[C@H](CN(C)S(=O)(=O)c2cn(C)cn2)[C@@H](C)CN([C@@H](C)CO)C(=O)c2cc(NS(C)(=O)=O)ccc2O1,-51,-25,2,/,/,/,/
C[C@H](CO)N1C[C@H](C)[C@@H](CN(C)Cc2ccc(-c3ccccc3)cc2)Oc2cc(C#C[C@@H](C)O)ccc2S1(=O)=O,97*,-61,0,87,107*,109*,104*
SMILES,T cruzi growth-1,Pf Dd2 growth,C diff HTS,T cruzi growth-2,T cruzi growth-3,3T3 cytotox,NIH3T3 tox 2
COc1ccc(CN(C)C[C@@H]2OCCCC[C@H](C)Oc3ccc(NC(=O)Nc4ccc(OC)cc4)cc3C(=O)N([C@H](C)CO)C[C@@H]2C)cc1,99*,-65,/,104*,105*,17,104*
COc1ccc(C#Cc2ccc3c(c2)[C@@H]2[C@@H](CCN2C(=O)c2ccccc2F)[C@@H](CO)N3C)cc1,89,-41,47,/,/,/,/
Cc1ccc(S(=O)(=O)N(C)C[C@H]2OCCCC[C@@H](C)Oc3ccc(NC(=O)Nc4ccc(C(F)(F)F)cc4)cc3C(=O)N([C@H](C)CO)C[C@@H]2C)cc1,/,-73,4,/,/,/,/
C[C@@H]1CN([C@H](C)CO)C(=O)c2cc(NS(=O)(=O)c3ccccc3)ccc2O[C@@H](C)CCCCO[C@H]1CN(C)C(=O)Nc1ccccc1,/,-66,/,/,/,/,/
CN1C(=O)c2cc(NC(=O)c3ccc(F)c(F)c3)ccc2OC[C@@H]2O[C@@H](CC(=O)N[C@@H]3CCN(Cc4ccccc4)C3)CC[C@@H]21,112*,/,5,102*,86,32,39*
CN1C(=O)c2cc(NC(=O)c3ccc(Cl)cc3)ccc2OC[C@@H]2O[C@H](CC(=O)NCc3cccc(F)c3)CC[C@@H]21,101*,-23,11,92,66,43*,34*
O=C(Nc1ccccc1F)N1CCCCN2[C@H](C1)[C@H](c1ccc(C#Cc3ccccc3)cc1)[C@@H]2CO,69,-26,-5,/,/,/,/
Cc1ccc(S(=O)(=O)N(C)C[C@@H]2Oc3cc(C#Cc4ccncc4)ccc3S(=O)(=O)N([C@H](C)CO)C[C@@H]2C)cc1,62,-70,1,/,/,/,/
C[C@@H]1CN([C@H](C)CO)C(=O)c2cc(C#Cc3cccnc3)cnc2O[C@@H]1CN(C)S(=O)(=O)c1ccccc1F,43,-5,-2,/,/,/,/
COc1cccc(S(=O)(=O)Nc2ccc3c(c2)OC[C@@H](C)N(Cc2ccccc2F)C[C@H](C)[C@H](OC)CN(C)C3=O)c1,62,-38,/,/,/,/,/
Cc1cccc(-c2ccc([C@@H]3[C@@H](CO)N4CCCCN(S(=O)(=O)c5cn(C)cn5)C[C@@H]34)cc2)c1,?,-1,1,83,-22,32,82*
C[C@@H]1CN([C@H](C)CO)C(=O)c2cccc(NC(=O)c3ccc(-c4nccs4)cc3)c2O[C@H]1CN(C)Cc1ccccc1,67,-19,-5,/,/,/,/
